An excerpt weighted towards active compounds, which were near 19% of everything screened.
IL1B secr inh – qHTS for Inhibitors of Inflammasome Signaling: IL-1-beta AlphaLISA Primary Screen; THP-1 LPS/ATP IL-1B secretion, AlphaLISA, 16 h; hits give low values; activity change, % at 57.5 µM; 360,000 compounds, 4.7% hits; in the data active = activity change below about -50%; inconclusive = mostly about -30% to -49%; note: % is set by controls: 0 for no effect and ±100 for the full control effect
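Secreted IL-1B measured by AlphaLISA bead assay after 16 h compound exposure of THP-1 cells; compounds (final up to 57.5 uM) added 1 h before LPS (250 ng/mL) and ATP (1.25 mM) stimulation; lower signal means less secretion.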
TDP1 cell noCPT – qHTS for Inhibitors of human tyrosyl-DNA phosphodiesterase 1 (TDP1): qHTS in cells in absence of CPT | DT40 Tdp1-/- hTDP1 cells, no CPT, ATP luminescence, 48 h | Potency, µM (top dose mostly 46.2 µM), without a hit: top-dose activity change, negative = growth inhibition, most hits filed as inhibitors | 420,000 compounds, 15% hits; note: potency is the fitted concentration of half-maximal effect; % is set by controls: 0 for no effect and ±100 for the full control effect; nearly all actives have a fitted effect of over 55% in size
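No-CPT arm: Tdp1-/-;hTDP1 DT40 cells (400/well) plus compounds, incubated ≥48 hr at 37 °C. Readout CellTiter-Glo luminescence.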
DT40 TDP1 CPT – qHTS for Inhibitors of human tyrosyl-DNA phosphodiesterase 1 (TDP1): qHTS in cells in presence of CPT; chicken DT40 Tdp1-/-;hTDP1 cells + 20 nM CPT, ATP luminescence, 48 h; Potency, µM (highest dose often 46.2 µM), inactives show at the highest dose activity change, negative = growth inhibition, hits mostly inhibitors; 420,000 compounds, 12% hits; AID 686979, 2013; note: potency is the fitted concentration of half-maximal effect; % is set by controls: 0 for no effect and ±100 for the full control effect; nearly all actives have a fitted effect of over 55% in size
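Chicken DT40 Tdp1-/- cells complemented with human TDP1, 400 cells/well, exposed to compounds plus 20 nM camptothecin for at least 48 h at 37 C; viability read as ATP content by CellTiter-Glo luminescence.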
TGFb SMAD3 inh – qHTS for Inhibitors of TGF-b | HepG2 CAGA-GFP TGF-b/SMAD3 reporter, GFP fluorescence, 18 h; TGF-beta stimulated, 500 pg/mL final | Potency, µM (doses to about 46.1 µM), without a hit: at the highest dose activity, negative = inhibition, usual class: inhibitors | 410,000 compounds, 1.2% hits; note: potency is the fitted concentration of half-maximal effect; % is set by controls: 0 for no effect and ±100 for the full control effect; nearly all actives have a fitted effect of over 65% in size
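GFP signal (ex488/em500-530) from TGF-beta-stimulated HEPG2 CAGA-GFP cells, 500 pg/mL final, 18 h at 37 degrees C in DMEM plus 1% FBS, normalized to unstimulated and DMSO-stimulated controls.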
TDP1 inh – qHTS Assay for Inhibitors of Tyrosyl-DNA Phosphodiesterase (TDP1). recombinant TDP1, AlphaScreen DNA substrate cleavage. Potency, µM (titrated, usually from 130 µM), without a hit: at the highest dose activity change, negative = inhibition, most hits filed as inhibitors. 350,000 compounds, 0.28% hits; note: potency is the fitted concentration of half-maximal effect; % is set by controls: 0 for no effect and ±100 for the full control effect; nearly all actives have a fitted effect of over 40% in size
Target sequence (Q9NUW8 whole entry, looked up): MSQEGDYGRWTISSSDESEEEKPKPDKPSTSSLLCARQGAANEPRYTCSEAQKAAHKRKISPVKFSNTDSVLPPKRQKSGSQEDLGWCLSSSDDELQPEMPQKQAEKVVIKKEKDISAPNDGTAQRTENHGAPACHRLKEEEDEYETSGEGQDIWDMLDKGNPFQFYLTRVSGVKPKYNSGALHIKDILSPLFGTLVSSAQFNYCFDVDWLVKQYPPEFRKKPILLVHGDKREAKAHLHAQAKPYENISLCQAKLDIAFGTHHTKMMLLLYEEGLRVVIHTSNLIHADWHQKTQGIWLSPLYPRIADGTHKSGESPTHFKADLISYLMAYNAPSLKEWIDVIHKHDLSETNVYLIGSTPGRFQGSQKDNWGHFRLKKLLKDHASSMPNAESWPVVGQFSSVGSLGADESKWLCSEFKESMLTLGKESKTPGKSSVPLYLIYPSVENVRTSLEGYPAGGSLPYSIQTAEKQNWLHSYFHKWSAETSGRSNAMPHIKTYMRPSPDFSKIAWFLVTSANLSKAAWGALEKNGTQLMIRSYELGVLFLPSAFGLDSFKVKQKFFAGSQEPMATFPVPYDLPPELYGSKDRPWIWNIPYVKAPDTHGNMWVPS
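Steps: enzyme plus compound, 15 min RT; add biotin/phosphotyrosine-FITC oligonucleotide (15 nM final), react 5 min; add donor/acceptor beads (10 ug/ml final), 10 min; read AlphaScreen. Tdp1 at 1 nM final.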
HepG2 tox-1 – qHTS for Inhibitors of TGF-b: Cytotox Counterscreen; HepG2 CAGA-GFP viability, ATP luminescence, 18 h; Potency, µM (highest dose often 46.1 µM), for inactives: at the top dose activity change, negative = cytotoxicity, actives largely listed as cytotoxic; 410,000 compounds, 0.76% hits; AID 588856, 2011; note: potency is the fitted concentration of half-maximal effect
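CellTiter-Glo luminescence gave cytotoxicity after 18 hours at 37 degrees C. The cells were HepG2 CAGA-GFP in 1% FBS DMEM, stimulated with 500 pg/mL TGF-beta after compound addition. %Activity was normalised to no-cell wells (complete cell-killing) and DMSO (no toxicity), and curves were fitted and classified.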
TGFb CAGA inh – qHTS for Inhibitors of TGF-b: Confirmation of Cherry Picks; shares compounds with TGFb SMAD3 inh; HepG2 CAGA-GFP TGF-b reporter, GFP fluorescence, 18 h; cells stimulated with TGF-beta, 500 pg/mL; Potency, µM (top dose mostly 46.1 µM), without a hit: at the top dose activity, negative = inhibition, most hits filed as inhibitors; 1,600 compounds, 63% hits; AID 720534, 2013; note: potency is the fitted concentration of half-maximal effect; % is set by controls: 0 for no effect and ±100 for the full control effect; nearly all actives have a fitted effect of over 65% in size
HepG2 tox-2 – qHTS for Inhibitors of TGF-b: Cytotox Counterscreen for Cherry Picks. shares compounds with TGFb SMAD3 inh. HepG2 CAGA-GFP viability, ATP luminescence, 18 h; cells stimulated with TGF-beta, 500 pg/mL. Potency, µM (highest dose often 46.1 µM), inactives show top-dose activity, negative = cytotoxicity, most hits filed as inhibitors. 1,600 compounds, 27% hits. AID 720535, 2013; note: potency is the fitted concentration of half-maximal effect; % is set by controls: 0 for no effect and ±100 for the full control effect; nearly all actives have a fitted effect of over 70% in size
TGFb CCL64 inh – qHTS for Inhibitors of TGF-b: CCL64 Cells Orthogonal Assay for Cherry Picks. shares compounds with TGFb SMAD3 inh. CCL64 CAGA-GFP reporter, TGF-b stimulated, GFP fluorescence, 18 h. Potency, µM (highest dose often 46.1 µM), for inactives: at the highest dose activity, negative = inhibition, usual class: inhibitors. 1,600 compounds, 41% hits; note: potency is the fitted concentration of half-maximal effect; nearly all actives have a fitted effect of over 65% in size
TGFb COP inh – qHTS for Inhibitors of TGF-b: Hit Validation in HepG2 Cells using COP promoter; AID 720537, 2013; 1,600 compounds, 3% hits; Potency, µM (doses to about 46.1 µM), for inactives: at the highest dose activity, negative = inhibition, hits mostly inhibitors; shares compounds with TGFb SMAD3 inh; HepG2 COP-GFP TGF-b reporter, GFP fluorescence, 18 h; cells stimulated by added recombinant TGF-beta; note: potency is the fitted concentration of half-maximal effect; nearly all actives have a fitted effect of over 70% in size
* marks the source's active call; other numbers are inactive results; u = inconclusive; x = not tested or not shown. Unless noted, calls come from the whole dose curve; as a rule, active = well fitted curve in the direction sought with a large enough effect; inconclusive = small, poorly fitted or top-dose-only effect, or another doubt; inactive = no such curve, though single readings can be large; an effect the other way counts as inactive or inconclusive.

SMILES | IL1B secr inh | TDP1 cell noCPT | DT40 TDP1 CPT | TGFb SMAD3 inh | TDP1 inh | HepG2 tox-1 | TGFb CAGA inh | HepG2 tox-2 | TGFb CCL64 inh | TGFb COP inh
Cc1ccc(S(=O)(=O)NCC(=O)OCC(=O)Nc2cccc(S(=O)(=O)N3CCOCC3)c2)cc1 | -12 | 10% | -11% | -1% | 1% | 0% | x | x | x | x
O=C(Nc1ccc([N+](=O)[O-])cc1)Nc1ccc(Cl)cc1F | -93* | 1.6µM* | 2.6µM* | 2.2µM* | 3% | 2.8µM* | u | u | 4.1µM* | 26%
COc1ccc(OC)c(S(=O)(=O)N2CCCC(C)C2)c1 (centres undefined) | -30 | -15% | -12% | 0% | -3% | -7% | x | x | x | x
Fc1cccc(CCN2C(=S)NC[C@@H]2CC2CCCCC2)c1 | u | u | u | 14µM* | 2% | -34% | 16µM* | -16% | u | -23%
Cc1ccc(NC(=O)/C=C/c2ccc([N+](=O)[O-])s2)c(C)c1 | -96* | 3.7µM* | 2.6µM* | 5µM* | 1% | 7.9µM* | u | 10µM* | 4.1µM* | 26%
CN(C)CCN(C)C1CN(Cc2ccc(F)cc2)S(=O)(=O)C1 (centres undefined) | 0 | -12% | -9% | u | x | 3% | 7% | -11% | -2% | -4%
CC1CN(S(=O)(=O)c2cccc(C(=O)NCCCn3ccnc3)c2)CC(C)O1 (centres undefined) | 7 | -17% | -2% | -2% | -1% | 1% | x | x | x | x
O=C1OCCN1C(=O)[C@H]1[C@H](c2ccc([N+](=O)[O-])cc2)C(c2cccc(Cl)c2)=NN1c1ccccc1 | u | -6% | 2% | u | 13% | -8% | -27% | -18% | 0% | -5%
O=C1CCCN1CCCNc1nc(NCc2ccccc2)nc2ccsc12 | u | 18µM* | 18µM* | 3.2µM* | x | -37% | 2.9µM* | 7.3µM* | 5.2µM* | 48%
O=C(COC(=O)C1CCCCC1)Nc1cc([N+](=O)[O-])ccc1F | -8 | 17% | u | 2% | 3% | -2% | x | x | x | x
O=C(NCCN1CCOCC1)C1CC(=O)N(c2ccc(F)cc2)C1 (centres undefined) | -12 | u | -3% | -1% | 10% | -10% | x | x | x | x
COc1ccc(OC)c(NC(=O)NNC(=O)CCCOc2ccc(Cl)cc2C)c1 | -55* | u | u | u | 2% | -21% | 16µM* | -11% | 4% | 20%
CC(=O)c1ccc2c(c1)N(Cc1ccc3ccccc3c1)C(=O)C(C)S2 (centres undefined) | 0 | 5.2µM* | 5.8µM* | 7.9µM* | x | -17% | 21µM* | 4% | -11% | 3%
Cc1ccccc1NCc1ccc(O)c2ncccc12 | 45 | 5.2µM* | 2.6µM* | 10µM* | 9% | -41% | u | u | 5.8µM* | 26%
CC(C)CCOCC(O)CCC(=O)NNC(=S)Nc1ccccc1 (centres undefined) | 11 | 0% | -14% | 6% | 4% | 11% | x | x | x | x
CC(OC(=O)COc1ccccc1Cc1ccccc1)C(=O)N(C)c1ccccc1 (centres undefined) | 0 | u | -1% | -10% | x | -15% | x | x | x | x
COc1cc(C(=O)Nc2nnc(S(=O)(=O)N(C)c3ccccc3)s2)cc(OC)c1OC | x | u | u | -23% | 5% | -38% | x | x | x | x
Fc1ccc(-c2csc3ncnc(N4CCc5ccccc5C4)c23)cc1 | -1 | u | 16µM* | 18µM* | 2% | -30% | 16µM* | u | u | 20%
CCOc1ccc(CCN2C(=S)N([C@@H](CC(C)C)CN3CCCC3CN3C(=S)NC[C@@H]3Cc3ccc(O)cc3)C[C@@H]2Cc2ccc(O)cc2)cc1 (some centres undefined) | -71* | 6.5µM* | 6.5µM* | 7.1µM* | x | 13µM* | 21µM* | u | 13µM* | 53%
CCC(C)NS(=O)(=O)c1ccc(N2CCCCS2(=O)=O)cc1 (centres undefined) | x | u | u | -32% | 4% | -11% | x | x | x | x
Cc1cccc(NC(=O)/C=C/c2ccc([N+](=O)[O-])s2)c1 | -97* | 2.6µM* | 2.6µM* | u | 5% | -63% | u | 5.2µM* | 2.6µM* | 41%
CC(Nc1ccccc1CO)C(=O)Nc1cccc(Cl)c1Cl (centres undefined) | -2 | -1% | 2% | 4µM* | 0% | -32% | 5.2µM* | 2.1µM* | -20% | -15%
O=Nc1c(O)[nH]c2c(Cl)c(Cl)ccc12 | x | x | x | x | 17% | x | x | x | x | x
C=CCN(C(=O)CSc1nc2ccsc2c(=O)n1Cc1ccc(C(=O)O)cc1)c1ccccc1 | 63 | -1% | 2% | -11% | x | -3% | x | x | x | x
COc1ccc(N(C(C)=O)c2nc(C)cc(C)c2C#N)c(OC)c1 | 8 | 12% | 15% | -2% | 0% | -1% | x | x | x | x
Cc1ccc(CN(C(=O)c2ccc(F)cc2)c2ccccn2)o1 | x | u | -3% | -20% | 4% | 0% | x | x | x | x
